Source: PubChem (PCMD)
Rows were chosen to be rich in hits. Some 0.5% of all compounds tested hit in one or more screens of this group.
FXIa inh mix – FXIa protease inhibitors in compound pools, primary screen, biochemical, 10-compound mixtures; 62,000 tested, 0.19% active; Coagulation factor XI (Homo sapiens), P03951; purified FXIa, fluorogenic substrate, pooled mixtures; inhibition, % at 5 µM; AID 680, 2007;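 also: each value is inhibition by a whole ten-compound pool holding the compound; 0% = enzyme with no mixture and 100% = wells lacking enzyme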
C1s block – complement C1s protease inhibitors, primary screen, biochemical, 10-compound mixtures. mean inhibition % of two 10-compound mixtures (hits give high values), % at 5 µM (by protocol). purified C1s, fluorogenic AMC substrate, pooled mixtures. 62,000 tested, 0.16% active. Complement C1s subcomponent (Homo sapiens), P09871. AID 538, 2006;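 active = inhibition above 20% in each of the two 10-compound mixture wells holding the compound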;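 also: 0% = enzyme wells lacking compound mixture and 100% = no-enzyme blank wells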
FXIIa mix inh – human factor XIIa inhibitors, primary screen, biochemical, pooled compound mixtures, fluorogenic substrate | Coagulation factor XII (Homo sapiens), P00748 | purified FXIIa | inhibition, % at 5 µM | 62,000 tested, 0.2% active | AID 684, 2007;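 also: 0% = enzyme without compound and 100% = no enzyme blank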
Cathepsin G inh – human cathepsin G inhibitors, primary screen, biochemical, pooled compound mixtures, AMC fluorescence; P08311; purified enzyme, AMC-tetrapeptide fluorescence; inhibition, % at 5 µM (by protocol); 62,000 tested, 0.2% active; AID 581, 2007;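 active = inhibition above 20% in each of the two mixture wells holding the compound; inactive = inhibition of 20% or less in either well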;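 also: 0% = enzyme control without mixture and 100% = blank lacking enzyme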
Target sequence (P08311 21-244 limits assumed): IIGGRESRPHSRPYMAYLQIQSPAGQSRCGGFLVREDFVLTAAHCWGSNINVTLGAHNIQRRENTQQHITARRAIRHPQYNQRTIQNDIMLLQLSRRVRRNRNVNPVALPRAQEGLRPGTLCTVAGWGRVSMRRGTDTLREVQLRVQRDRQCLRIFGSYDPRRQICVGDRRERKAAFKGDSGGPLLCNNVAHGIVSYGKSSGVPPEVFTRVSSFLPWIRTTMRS
* hit, by the source's call. Rule as the data show it, unless noted: active = inhibition above about 20% (passing the limit was not always enough); inactive = the rest.

SMILES | FXIa inh mix | C1s block | FXIIa mix inh | Cathepsin G inh
CC1(C)C(c2ccccc2)=NC(c2cccnc2)N1O (configuration not stated) | 9 | 62* | 5 | 8
C=CCn1c(O)c(C=Nc2ccc(OC)cc2C)c(=O)[nH]c1=O | 8 | 11 | -15 | 9
